Test results from PubChem BioAssay (EPA / NIEHS).
Records with an inconclusive call do not appear. The source made the active and inactive calls. Rule for the calls, unless noted: active = hit-call score of the fitted dose curve at least 0.9, where 1 is the maximum; inactive = score below 0.9.

Assays:
[1] = UKN2_HCS_IMR90_neural_migration: University of Konstanz (UKN) Leist Lab Neural Crest Cell Migration Assay in human induced IMR90 Pluripotent Stem Cells (UKN2) (AID 2284204); details: actives raise or lower the signal
Outline: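 Migration of human IMR90-derived neural crest cells into a stopper-defined gap is imaged after 24 h chemical treatment. Activity is fitted bidirectionally relative to DMSO.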

[2] = UKN4_HCS_LUHMES_neurite_outgrowth: University of Konstanz (UKN) Leist Lab Neurite Outgrowth Assay in human LUHMES cells (UKN4) (AID 2284206); details: actives raise or lower the signal
Outline: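 2-day-differentiated LUHMES, 24 h cpd exposure, live calcein-AM + H-33342 stain, HCS fluorescence imaging of neurite area; DMSO = baseline, bidirectional fit.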

[3] = IUF_NPC1b_proliferation_BrdU_72hr: Leibniz Research Institute for Environmental Medicine (IUF) 72-hour Neural Progenitor Cell Bromodeoxyuridine (BrdU) Proliferation Assay (NPC1b) (AID 2284207)
Outline: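 Proliferation of primary human neural progenitor cells: 72 h compound treatment at 37C, 5% CO2, pH 7.2-7.6, in EGF/FGF-containing medium. Readout is BrdU uptake (last 16 h) by chemiluminescent ELISA, normalised to DMSO.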

[4] = IUF_NPC1a_proliferation_area_72hr: Leibniz Research Institute for Environmental Medicine (IUF) 72-hour Neural Progenitor Cell Proliferation Area Assay (NPC1a) (AID 2284208)
Outline: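 Spheres of 0.3 mm are plated singly in growth-factor medium and exposed from day 0. After three days at 37C and 5% CO2, sphere area is measured by phase contrast imaging, with activity referenced to DMSO.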

[5] = IUF_NPC1_viability_72hr: Viability Assessment at 72 hours in the Leibniz Research Institute for Environmental Medicine (IUF) Neural Progenitor Cell Proliferation Assay (NPC1) (AID 2284209)
Outline: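 Each well receives one 0.3 mm progenitor sphere from fetal brain cortex; test chemical is added at plating and left three days. Viability comes from alamar blue fluorescence, multiplexed with LDH and BrdU readouts in the same well.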

[6] = CCTE_Mundy_HCI_Cortical_Synap_Neur_Matur_NeuriteSpotCountPerNeuriteLength: CCTE's Synaptogenesis and Neurite Maturation Assay in rat cortical cells for Neurite Spot Count per Neurite Length, Mundy Lab (AID 2284210)
Outline: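 Primary rat cortical neurons, compound exposure DIV 7–12, 288.33 h endpoint. Hoechst, anti-MAP2 and anti-synaptophysin labelling; neurite-associated puncta per neurite length scored by automated imaging relative to DMSO controls.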

[7] = CCTE_Mundy_HCI_Cortical_NOG_NeuriteLength: CCTE's Neurite Outgrowth Assay in rat cortical cells for Neurite Length, Mundy Lab (AID 2284213);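 note: neurites imaged about 48 to 50 h after chemical exposure began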
Outline: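 Neurite length was read by high-content imaging of βIII-tubulin-labelled neurites in rat primary cortical cultures. Activity was fitted relative to DMSO.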

[8] = CCTE_Mundy_HCI_Cortical_Synap_Neur_Matur_NeuriteSpotCountPerNeuron: CCTE's Synaptogenesis and Neurite Maturation Assay in rat cortical cells for Neurite Spot Count per Neuron Count, Mundy Lab (AID 2284215)
Outline: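 Rat cortical primary cultures; AraC DIV 5 to arrest glia; dosing + media change DIV 7; fixed DIV 12. Anti-MAP2/anti-synaptophysin, Hoechst nuclei; HCI puncta count per neuron, positive fitting direction vs DMSO.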

[9] = CCTE_Mundy_HCI_Cortical_Synap_Neur_Matur_SynapseCount: CCTE's Synaptogenesis and Neurite Maturation Assay in rat cortical cells for Synapse Count, Mundy Lab (AID 2284218)
Outline: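 Synapse count per neuron is measured in rat cortical neurons exposed to chemicals between DIV 7 and DIV 12, with glial growth arrested by AraC at DIV 5. Synaptophysin and MAP2 staining is imaged automatically; activity is fitted relative to DMSO.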

[10] = CCTE_Mundy_HCI_hN2_NOG_NeuriteCount: CCTE's Neurite Outgrowth Assay in human hN2 cells for Neurite Count, Mundy Lab (AID 2284219; active = hit-call score of the fitted dose curve at least 0.9, where 1 is the maximum)
Outline: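 In this morphology assay, hNP1-derived neurons received test chemical 2 h post-plating and were fixed two days later in warm paraformaldehyde/sucrose containing Hoechst 33342. Neurites, labelled by rabbit anti-βIII-tubulin (1:800) and Alexa Fluor-488 (1:500), were counted automatically.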

[11] = CCTE_Mundy_HCI_hN2_NOG_NeuriteLength: CCTE's Neurite Outgrowth Assay in human hN2 cells for Neurite Length, Mundy Lab (AID 2284220; active = hit-call score of the fitted dose curve at least 0.9, where 1 is the maximum)
Outline: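 Plate hNP1-derived neurons, then add chemical 2 h later as a 1/10 dilution. Stain with anti-βIII-tubulin then Alexa Fluor-488 secondary, and image automatically to measure neurite length.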

[12] = CCTE_Mundy_HCI_hN2_NOG_NeuronCount: CCTE's Neurite Outgrowth Assay in human hN2 cells for Neuron Count, Mundy Lab (AID 2284221; active = hit-call score of the fitted dose curve at least 0.9, where 1 is the maximum)
Outline: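 Read-out is the number of betaIII-tubulin-positive neurons imaged by automated high-content analysis, with DMSO as negative control.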

[13] = CCTE_Mundy_HCI_Cortical_Synap_Neur_Matur_CellBodySpotCount: CCTE's Synaptogenesis and Neurite Maturation Assay in rat cortical cells for Cell Body Spot Count, Mundy Lab (AID 2284223)
Outline: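 Rat cortical neurons; AraC @ DIV 5; dose + media change DIV 7; fix DIV 12; anti-MAP2/anti-synaptophysin IF, Hoechst; HCI count of soma synaptophysin puncta/neuron; DMSO = negative control.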

[14] = UKN4_HCS_LUHMES_cell_viability: Viability Assessment in the University of Konstanz (UKN) Leist Lab Neurite Outgrowth Assay in human LUHMES cells (UKN4) (AID 2284232)
Outline: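 Human dopaminergic-model LUHMES neurons were exposed to chemicals for 24 h after a 2-day differentiation. Viability was scored by imaging Hoechst H-33342 staining, with activity fitted in both directions relative to DMSO controls.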

[15] = UKN2_HCS_IMR90_cell_viability: Viability Assessment in the University of Konstanz (UKN) Leist Lab Neural Crest Cell Migration Assay in human induced IMR90 Pluripotent Stem Cells (UKN2) (AID 2284233);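 note: viability of neural crest cells differentiated from IMR90 iPSC measured by calcein-AM fluorescence imaging; cells exposed to compound for 24 h after a 24 h migration phase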
Outline: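 Human IMR90-derived neural crest cells were allowed to migrate for 24 h into a cell-free zone, then exposed to test chemicals for 24 h. Calcein-AM and Hoechst staining with high-content imaging gave viability, analysed against DMSO baseline.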

[16] = CCTE_Mundy_HCI_Cortical_NOG_NeuronCount: CCTE's Neurite Outgrowth Assay in rat cortical cells for Neuron Count, Mundy Lab (AID 2284236; active = hit-call score of the fitted dose curve at least 0.9, where 1 is the maximum;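 note: neurons counted by imaging betaIII-tubulin and Hoechst stained cortical cells; cells exposed to compound for about 48 hours before fixation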)
Outline: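 Read-out: neuron number by high-content imaging of betaIII-tubulin (Alexa Fluor-488) and Hoechst-labelled rat primary cortical cells.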

[17] = CCTE_Mundy_HCI_hNP1_Casp3_7: CCTE's Caspase-Glo 3/7 Assay in human neuroprogenitor cells for Apoptosis, Mundy Lab (AID 2284240)
Outline: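 Apoptosis is scored by activated caspase-3/7 luminescence in WA09-derived neural progenitor cells, measured 26.5 h after chemical dosing. Values represent gain of signal relative to DMSO vehicle.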

[18] = CCTE_Mundy_HCI_Cortical_Synap_Neur_Matur_NeuronCount: CCTE's Synaptogenesis and Neurite Maturation Assay in rat cortical cells for Neuron Count, Mundy Lab (AID 2284242; active = hit-call score of the fitted dose curve at least 0.9, where 1 is the maximum)
Outline: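 Imaging-based neuron count in rat cortical cultures after chemical exposure from DIV 7 to DIV 12, with AraC added at DIV 5. Activity is fitted relative to DMSO.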

[19] = IUF_NPC2c_oligodendrocyte_migration_120hr: Leibniz Research Institute for Environmental Medicine (IUF) 120-hour Neural Progenitor Cell Migration Assay for Oligodendrocyte Migration (NPC2c) (AID 2284297)
Outline: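 Read-out is the mean distance of O4-positive oligodendrocytes from the sphere core edge at 120 h, normalized to radial glia migration and fitted in the gain direction against DMSO. Spheres of primary human neural progenitors differentiated on laminin under continuous compound exposure.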

[20] = IUF_NPC2a_radial_glia_migration_120hr: Leibniz Research Institute for Environmental Medicine (IUF) 120-hour Neural Progenitor Cell Migration Assay for Radial Glia Migration (NPC2a) (AID 2284298)
Outline: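 Readout: distance in um from sphere core edge to migration-area edge, derived from Hoechst nuclei density with a threshold-defined polynomial boundary. Spheres: hNPC, GW 16-19, 0.3 mm, on PDL/laminin; exposure 5 days; DMSO is baseline.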

[21] = IUF_NPC2a_radial_glia_migration_72hr: Leibniz Research Institute for Environmental Medicine (IUF) 72-hour Neural Progenitor Cell Migration Assay for Radial Glia Migration (NPC2a) (AID 2284299)
Outline: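 Migration out of plated human neural progenitor spheres is scored at 72 h as the distance in um from the sphere core edge to the edge of the migration area. Values are the mean of four manual measurements per well, normalised to DMSO.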

[22] = IUF_NPC3_neuronal_differentiation_120hr: Leibniz Research Institute for Environmental Medicine (IUF) 120-hour Neuronal Differentiation Assay (NPC3) (AID 2284301)
Outline: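 Single 0.3 mm neurospheres from human fetal cortex were plated in differentiation medium containing test compound. Medium was half-replaced on day 3. After 120 h cells were fixed, immunostained and imaged, and neuronal fraction was scored against DMSO control.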

[23] = IUF_NPC4_neurite_length_120hr: Leibniz Research Institute for Environmental Medicine (IUF) 120-hour Neuronal Morphology Assay for Neurite Length (NPC4) (AID 2284302)
Outline: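 Read-out is mean neurite length in µm of TUBB3-positive neurons, skeletonized from high-content fluorescence images after 120 h. Single 0.3 mm primary human neural progenitor spheres differentiated on poly-D-lysine/laminin under continuous compound exposure; DMSO was baseline.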

[24] = IUF_NPC5_oligodendrocyte_differentiation_120hr: Leibniz Research Institute for Environmental Medicine (IUF) 120-hour Oligodendrocyte Differentiation Assay (NPC5) (AID 2284304; active = hit-call score of the fitted dose curve at least 0.9, where 1 is the maximum;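 note: primary human fetal neural progenitor spheres plated to migrate and differentiate; share of O4-positive cells among Hoechst nuclei found by CNN image analysis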)
Outline: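 Oligodendrocyte differentiation was scored after 120 h as the O4-positive share of Hoechst-stained nuclei across the neurosphere migration area, using a trained convolutional neural network on high-content fluorescence images. Human fetal neural progenitor spheres were dosed from day 0, normalised to DMSO.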

[25] = IUF_NPC2-5_cytotoxicity_72hr: Cytotoxicity Assessment at 72 hours in the Leibniz Research Institute for Environmental Medicine (IUF) Neural Progenitor Cell Migration and Differentiation Assay for Cytotoxicity (NPC2-5) (AID 2284306; active = hit-call score of the fitted dose curve at least 0.9, where 1 is the maximum;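 note: LDH release into supernatant measured by resorufin fluorescence marking membrane damage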)
Outline: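 Membrane integrity loss was scored from fluorescence (RFU) of resorufin generated by LDH in culture supernatant, 72 h after dosing. Differentiating human progenitor spheres received seven serial compound concentrations alongside a solvent control.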

[26] = IUF_NPC2-5_cytotoxicity_120hr: Cytotoxicity Assessment at 120 hours in the Leibniz Research Institute for Environmental Medicine (IUF) Neural Progenitor Cell Migration and Differentiation Assay (NPC2-5) (AID 2284307; active = hit-call score of the fitted dose curve at least 0.9, where 1 is the maximum;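 note: LDH released into supernatant as membrane damage marker via resorufin fluorescence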)
Outline: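 Sphere plating starts differentiation and exposure together at day 0. Compound solution is half-replaced on day 3. At 120 h, medium supernatant is taken for an LDH membrane-integrity read based on resazurin reduction to resorufin fluorescence.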

[27] = IUF_NPC2-5_cell_number_120hr: Cell Number Assessment at 120 hours in the Leibniz Research Institute for Environmental Medicine (IUF) Neural Progenitor Cell Migration and Differentiation Assay (NPC2-5) (AID 2284308);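 note: count of Hoechst-stained nuclei in migration zone around plated human neural progenitor spheres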
Outline: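 hNPC spheres, one per well, PDL/laminin, N2 medium, 37C, 5% CO2. Dosing day 0 → half-medium change with fresh compound day 3 → fix 120 h. Readout: Hoechst+ nuclei count, migration area; 7 concentrations plus solvent control.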

[28] = IUF_NPC2-5_viability_120hr: Viability Assessment at 120 hours in the Leibniz Research Institute for Environmental Medicine (IUF) Neural Progenitor Cell Migration and Differentiation Assay (NPC2-5) (AID 2284312)
Outline: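 Alamar blue resorufin fluorescence read after 5 days of differentiation, with compound present from day 0 and replenished at day 3. Primary hNPC spheres on laminin-coated plates, 37C; seven concentrations plus solvent control, fitted against DMSO.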

[29] = IUF_NPC1_cytotoxicity_72hr: Cytotoxicity Assessment at 72 hours in the Leibniz Research Institute for Environmental Medicine (IUF) Neural Progenitor Cell Proliferation Assay (NPC1) (AID 2284332; active = hit-call score of the fitted dose curve at least 0.9, where 1 is the maximum;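 note: rising LDH signal means more cytotoxicity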)
Outline: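 hNPC spheres (fetal brain, gestational week 16-19) grown under proliferative EGF/FGF conditions, pH 7.2-7.6, were treated continuously for 72 h. Cytotoxicity came from LDH-coupled resazurin fluorescence in each well's supernatant.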

Measured: AC50

C[C@@H]1C[C@H]2[C@@H]3CCC4=CC(=O)C=C[C@]4(C)[C@@]3(F)[C@@H](O)C[C@]2(C)[C@@]1(O)C(=O)CO
active: [3] 0.0901 µM | [7] 21.1 µM | [26] 0.024 µM
inactive: all other assays above
